c-Myc SMM – c-Myc (human) binding | P01106 | small molecule microarray, His-c-Myc binding, anti-His fluorescence | calls only | hit rate 1.5% among 17,000 | AID 624141;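 active means spot fluorescence over background with P-value below 7% in all four replicate spots, showing protein binding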
Target sequence (P01106 whole entry, looked up): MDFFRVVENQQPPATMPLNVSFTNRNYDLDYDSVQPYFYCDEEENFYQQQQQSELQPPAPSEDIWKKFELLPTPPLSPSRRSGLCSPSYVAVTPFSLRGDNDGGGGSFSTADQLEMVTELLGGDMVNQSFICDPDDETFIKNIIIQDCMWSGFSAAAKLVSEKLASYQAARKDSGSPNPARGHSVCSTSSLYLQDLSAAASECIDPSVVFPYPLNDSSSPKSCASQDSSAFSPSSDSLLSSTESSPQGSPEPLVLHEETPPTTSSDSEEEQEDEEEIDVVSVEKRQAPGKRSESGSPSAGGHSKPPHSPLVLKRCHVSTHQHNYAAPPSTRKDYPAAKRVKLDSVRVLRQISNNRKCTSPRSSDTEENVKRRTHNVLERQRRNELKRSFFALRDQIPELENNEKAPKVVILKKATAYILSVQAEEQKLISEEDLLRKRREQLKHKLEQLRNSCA
STAT3 SMM – STAT3 (human) binding. Small molecule microarray, His-STAT3 binding, anti-His fluorescence. calls only. P40763. AID 624138. hit rate 0.2% among 17,000;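 active means compounds whose four printed spots each show fluorescence over background unusually high for their array block, chance value under 7%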
mut p53 SMM – binders of human mutant p53 | calls only | AID 624136 | small molecule microarray binding, anti-GST fluorescence | hit rate 0.4% among 17,000;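 active means compounds whose four printed spots each glow above background more than chance allows, each with a p-value under 7%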
NFkB binder – binders of human NF-kappa-B p105; Small molecule microarray, anti-His fluorescence binding; calls only; hit rate 1.3% among 17,000;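 active means spot fluorescence over background significantly raised, with a chance value under 7% in all four replicate spots of the compound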;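 further: probe protein is his-tagged human p50 processed subunit at 1 µg/ml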
Calls only; - = inactive; + = active, no number. Sampled rows, rich in hits. Any-hit rate of the full collection: about 2.1%.

SMILES	c-Myc SMM	STAT3 SMM	mut p53 SMM	NFkB binder
C[C@@H]1CN([C@@H](C)CO)C(=O)c2cc(NC(=O)Nc3ccc(C(F)(F)F)cc3)ccc2O[C@@H](C)CCCCO[C@@H]1CN(C)CC1CCCCC1	-	-	-	+
Cc1nnc(SCC(=O)NCC2CCCO2)s1 (stereo unspecified)	-	-	-	-
Cc1cc(S(=O)(=O)NC2CCCCC2)ccc1OCC(=O)O	+	-	-	-
COC(=O)c1cc(-c2ccccc2)sc1NC(=O)c1cnccn1	-	-	-	-
COC1CC(OC2C(C)OC(OC3C(C)OC(OC4C(C)OCC(OC5C(O)C(O[C@H]6CC[C@@]7(C)C(=CC[C@]8(O)C7CC(OC(=O)c7ccccc7)[C@@]7(C)[C@]8(O)CC[C@@]7(O)C(C)=O)C6)OC(CO)C5OC5OC(CO)C(O)C(O)C5O)C4OC)CC3OC)CC2OC)OC(C)C1O (stereo partly specified)	+	-	-	+
Cc1c(CC(=O)O)c(=O)oc2cc(OCC(=O)O)ccc12	+	-	-	-
CC(C)NC(=O)N(C)C[C@H]1OCCCC[C@@H](C)Oc2ccc(NC(=O)c3ccncc3)cc2C(=O)N([C@@H](C)CO)C[C@H]1C	-	-	-	+
CCOc1ccc(NC(=O)C(C)Sc2ncnc3sc(-c4ccccc4)cc23)cc1 (stereo unspecified)	+	-	-	-
C[C@@H]1O[C@@H](O[C@H]2CC[C@@]3(C)C(CC[C@]4(C)C3CC=C3C5CC(C)(C)CC[C@]5(C(=O)O[C@@H]5O[C@H](CO)[C@@H](O)[C@H](O)[C@H]5O)CC[C@]34C(=O)O)C2(C)C)[C@H](O)[C@H](O)[C@H]1O (stereo partly specified)	-	-	-	-
CC(C)NC(=O)Nc1ccc2c(c1)C(=O)N([C@H](C)CO)C[C@@H](C)[C@H](CN(C)Cc1ccccc1)OCCCC[C@@H](C)O2	-	-	-	-
CN(CCCC(=O)O)c1nc(-c2ccc(F)cc2)cs1	-	-	-	-
Cn1c(=O)c2c(nc(N3CCOCC3)n2CCCN)n(C)c1=O	-	-	-	-
C[C@@H]1CN([C@@H](C)CO)C(=O)c2cc(NC(=O)CCC(F)(F)F)ccc2O[C@@H](C)CCCCO[C@H]1CN(C)C(=O)CCC(F)(F)F	-	-	-	+
N#Cc1c(NC(=S)NC(=O)c2cncc(Br)c2)sc2c1CCCC2	-	-	-	-
CCc1c(O)nc(SCC(=O)N(c2ccccc2)c2ccccc2)[nH]c1=O	-	-	-	-
Cc1ccc2cc(S(=O)(=O)NCCC(=O)O)ccc2c1	+	-	-	-
C[C@@H]1O[C@@H](O[C@H]2[C@H](O[C@H]3CC[C@@]4(C)C(CC[C@]5(C)C4CC=C4C6CC(C)(C)CC[C@]6(C(=O)O)CC[C@]45C)[C@]3(C)CO)OC[C@H](O)[C@@H]2O)[C@H](O)[C@H](O)[C@H]1O (stereo partly specified)	-	-	-	+
C[C@@H]1CCCCO[C@H](CN(C)C(=O)Nc2ccc(C(F)(F)F)cc2)[C@H](C)CN([C@H](C)CO)C(=O)c2cc(NS(C)(=O)=O)ccc2O1	+	-	-	-
C[C@H](CO)N1C[C@H](C)[C@@H](CN(C)S(=O)(=O)c2ccccc2)OCCCC[C@H](C)Oc2ccc(N(C)C)cc2C1=O	-	-	+	-
Cc1cccc(OCCCC(=O)Nc2ccccc2[N+](=O)[O-])c1C	-	-	-	-
C[C@H]1CN([C@@H](C)CO)C(=O)Cc2cc(NS(=O)(=O)c3ccc(Cl)cc3)ccc2O[C@H]1CN(C)CC1CCCCC1	-	-	-	-
C[C@@H]1O[C@@H](O[C@H]2[C@H](O[C@H]3[C@H](O)[C@@H](C(=O)O)O[C@@H](O[C@H]4CC[C@@]5(C)C(CC[C@]6(C)C5CC[C@]57OC[C@@]8(CCC(C)(C)CC85)[C@H](O)C[C@]76C)C4(C)C)[C@@H]3O[C@@H]3O[C@H](CO)[C@@H](O[C@@H]4OC[C@@H](O)[C@H](O)[C@H]4O)[C@H](O)[C@H]3O)O[C@H](CO)[C@H](O)[C@@H]2O)[C@H](O)[C@H](O)[C@H]1O (stereo partly specified)	+	-	-	+
COc1ccccc1NC(=O)c1c(C)nc(Nc2nc3ccccc3o2)nc1C	-	-	-	-
CCCCn1c2ccccc2c2nnc(SCCN3CCOCC3)nc21	-	-	+	-
Cc1cccnc1NC(=S)NC(=O)c1cncc(Br)c1	+	-	-	-
SMILES	c-Myc SMM	STAT3 SMM	mut p53 SMM	NFkB binder
CC(=O)O[C@@H]1C[C@@H](C)[C@](O)(CCc2ccoc2)[C@]23CCC[C@](C)(C(=O)OC2)C13 (stereo partly specified)	-	-	-	-
CC(C)CC(NS(=O)(=O)c1cccc2nsnc12)C(=O)O (stereo unspecified)	+	-	-	+
OC1c2ccccc2-c2c3c(cc4c2C1NCC4)OCO3 (stereo unspecified)	+	-	-	+
O=C(O)CSc1c[nH]c2ccccc12	+	-	-	-
CC1(C)CC[C@]2(C(=O)O)CC[C@]3(C)C(=CCC4[C@@]5(C)CC[C@H](O[C@@H]6O[C@H](C(=O)O)[C@@H](O[C@@H]7OC[C@@H](O)[C@H](O)[C@H]7O)[C@H](O)[C@H]6O)C(C)(C)C5CC[C@]43C)C2C1 (stereo partly specified)	+	-	-	+
C[C@@H]1CCCCO[C@H](CN(C)C(=O)CCC(F)(F)F)[C@@H](C)CN([C@H](C)CO)C(=O)c2cc(NC(=O)CCC(F)(F)F)ccc2O1	+	-	+	+
Cn1c2ccccc2c2nnc(SCC(=O)c3ccc(Cl)cc3)nc21	+	-	-	-
Cn1c(SCC(=O)O)nnc1-c1ccccc1	-	-	-	-
COC(=O)c1ccccc1NC(=O)c1cc(-c2ccccn2)nc2c(C)c(Cl)ccc12	-	-	-	-
COc1c(CO)c(O)cc2c1C(=O)c1ccccc1C2=O	-	-	-	-
Cc1cc(S(=O)(=O)NCC(=O)O)ccc1F	+	-	-	-
CCOc1ccccc1NC(=O)c1ccccc1N(C)S(=O)(=O)c1ccc(C)cc1	-	-	-	-
Cc1noc(C)c1S(=O)(=O)Nc1ccc2c(c1)C(=O)N([C@H](C)CO)C[C@H](C)[C@@H](CN(C)C(=O)Nc1cccc3ccccc13)OCCCC[C@H](C)O2	+	-	-	+
Cc1noc(C)c1S(=O)(=O)N(C)C[C@@H]1OCCCC[C@@H](C)Oc2ccc(N(C)C)cc2C(=O)N([C@H](C)CO)C[C@H]1C	+	-	-	+
CCOC(=O)c1c(C)[nH]c2ccc3c(c12)CN1CCc2cc(OC)ccc2C1O3 (stereo unspecified)	-	-	-	-
COC(=O)c1sc(NC(=O)COc2ccc(C(C)C)cc2)c(C#N)c1C	-	-	-	-
Cc1ccc(N(C(C)C(=O)Nc2cccc(C)c2C)S(C)(=O)=O)cc1 (stereo unspecified)	-	-	-	-
O=C(Cn1cc(CN2C(=O)COC[C@H]2c2ccccc2)nn1)Nc1nccs1	-	-	+	-

Assay outcomes deposited in PubChem by Broad Institute.
